Reference: PubChem BioAssay (EPA / NIEHS)
Records with an inconclusive call do not appear. Calls of active or inactive are those of the source. The calls were made as follows: active = hit-call score of the fitted dose curve at least 0.9, where 1 is the maximum; inconclusive = response in the unintended direction; inactive = score below 0.9.

These molecules were tested against guinea pig Serotonin, 5-Hydroxytryptamine Receptor 4 (5HT4), HTR4 (gene 100135548) (UniProt O70528) (assay: NVS_GPCR_g5HT4: NovaScreen (NVS) G Protein-Coupled Receptor Assay for guinea pig Serotonin, 5-Hydroxytryptamine Receptor 4 (5HT4) (AID 2283294)).
Sequence of guinea pig Serotonin, 5-Hydroxytryptamine Receptor 4 (5HT4), HTR4 (gene 100135548) (O70528 whole entry, looked up): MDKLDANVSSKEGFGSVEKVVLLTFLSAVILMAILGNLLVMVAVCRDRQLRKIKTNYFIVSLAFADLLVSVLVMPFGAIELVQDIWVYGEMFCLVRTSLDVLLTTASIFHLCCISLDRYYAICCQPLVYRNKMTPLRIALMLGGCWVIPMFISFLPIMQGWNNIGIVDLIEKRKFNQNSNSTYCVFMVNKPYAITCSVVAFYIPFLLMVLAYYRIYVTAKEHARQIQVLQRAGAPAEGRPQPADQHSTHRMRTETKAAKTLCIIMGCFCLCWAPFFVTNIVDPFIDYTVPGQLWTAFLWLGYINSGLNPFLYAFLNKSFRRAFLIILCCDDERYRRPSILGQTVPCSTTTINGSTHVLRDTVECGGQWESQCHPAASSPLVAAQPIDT
Summary of the method: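 Guinea pig striatal membranes; radioligand competitive displacement, filtration and scintillation counting after 1 h. Primary screen in duplicate at 25 uM; actives then tested in concentration series; loss of binding signal fitted relative to DMSO.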
For `CCC(=C(c1ccc(O)cc1)c1ccc(OCCN(C)C)cc1)c1ccccc1`, the AC50 was 0.868 µM (active). `Cc1cc(C)c(O)c(C)c1` was tested, and the outcome was “inactive”. With `CN1CCN(c2ccccc2/C=C2\SCCN(c3ccc(Cl)c(Cl)c3)C2=O)CC1` the AC50 was 6.07 µM (active). For `CCCOc1sc(C(=O)N2CCC(c3cc(CN)ccc3F)CC2)c(C)c1Br`, the AC50 was 25.9 µM (active). `Nc1cccc2c(N)cccc12` was tested, and the outcome was “inactive”. `NC(=O)N(O)[C@@H]1C=C[C@H](Oc2cccc(Oc3ccc(F)cc3)c2)C1` was tested, and the AC50 was 17.6 µM (active). With `Cc1oc(-c2ccccc2)nc1CCOc1ccc(C[C@H](Nc2ccccc2C(=O)c2ccccc2)C(=O)O)cc1` the AC50 was 25 µM (active). For `Oc1cc2ccccc2c2ccccc12`, the outcome was “inactive”. With `CCN(CC)CCNc1ccc(CNC=O)c2sc3ccc(OC)cc3c(=O)c12` the AC50 was 7.23 µM (active). `Cc1cc(CCN2CCN(c3nsc4ccccc34)CC2)cc2c1NC(=O)CC2(C)C` was tested, and the AC50 was 15.2 µM (active).
